Hit rate of the full screen: of about 290,000 compounds, about 2,600 (0.9%) were called active. What follows is part of a selection rich in actives, with near analogues and random picks from the rest. Values without a mark were called inactive.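 How the source made its calls: active means inhibition above the mean of all tested compounds plus 3 SD, cutoff set per screening run (cut at about 7.5% in these data); inactive means the rest.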
system: VIM-2 metallo-beta-lactamase (Pseudomonas aeruginosa); test: inhibition of VIM-2 nitrocefin hydrolysis – biochemical, epi-absorbance readout, Pseudomonas aeruginosa enzyme, primary screen (AID 1527); conditions: purified VIM-2, nitrocefin hydrolysis, epi-absorbance fluorescence; at 5.6 µM; hits give high values;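 further: red hydrolysis product quenches plate fluorescence so inhibitors raise well fluorescence; 0% = enzyme with DMSO and 100% = DMSO without enzyme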

Row | SMILES | inhibition
1 | O=C(Nc1nc2ccccc2s1)c1ccc2c(c1)OCO2 | -3.05%
2 | O=c1c2ccccc2oc2nc3n(c(=O)c12)CCCS3 | 8.39% (active)
3 | CN(C)Cc1c(O)ccc2c(=O)c(-c3ccccc3Cl)coc12 | -1.33%
4 | COc1ccc(S(=O)(=O)NCC(=O)NCc2cc(=O)n(C)c(=O)n2C)cc1F | -1.12%
5 | O=C(O)CC/C(=C\c1cc2c(cc1Br)OCO2)c1nc2ccccc2s1 | 7.92% (active)
6 | COc1cc(/C=N/NC(=O)Cc2ccccc2)cc(OC)c1OC | -1.77%
7 | COc1ccc(C2=NS(=O)(=O)N(C)C(C(=O)N(C)Cc3ccccc3)=C2)cc1 | -0.5%
8 | COc1ccc(C(CNC(=O)COc2ccccc2OC)N2CCCCC2)cc1 (configuration not stated) | -0.07%
9 | COc1cccc(CNC(=O)Cn2c(=O)oc3cc(S(=O)(=O)N4CCCCC4)ccc32)c1 | -0.65%
10 | CCOC(=O)CSc1nc2ccc(C)cc2n2cnnc12 | 9.79% (active)
11 | COc1ccc(/C=N/S(=O)(=O)c2ccccc2)cc1OC | 2.08%
12 | Cn1c(=O)cc(OCCCC(=O)N2CCN(c3ccccn3)CC2)c2ccccc21 | -0.05%
13 | C=CCn1c(-c2ccc3[nH]c(C)c(C)c3c2)n[nH]c1=S | 5.39%
14 | Cn1c2ccccc2c(=O)c2c(O)cccc21 | 16.8% (active)
15 | O=C(COc1cc2oc(=O)c3c(c2cc1Cl)CCC3)NCCCN1CCOCC1 | 27.2% (active)
16 | CCCN(CCC)CCNC(=O)c1cc2c(C)nc3ccccc3c2o1 | 10.2% (active)
17 | CCN(CC)CCN1C(=O)C2C(C(=O)Nc3ccc(Br)cc3)C3C=CC2(O3)C1C(=O)NC1CCCCC1 (configuration not stated) | -0.9%
18 | COc1cc(-c2nn3c(-c4cccc(C)c4)nnc3s2)cc(OC)c1OC | 14.8% (active)
19 | CC1CCCCC1NC(=O)CCS(=O)(=O)c1ccc2c(c1)NC(=O)CO2 (configuration not stated) | -1.17%
20 | c1ccc(-c2cc(-c3nnc4sc(-c5ccccn5)nn34)[nH]n2)cc1 | 6.5%
21 | Cc1ccc(Oc2nc3ccccc3n3c(C)nnc23)cc1 | 0.26%
22 | CC(Nc1nc(N2CCN(CCO)CC2)nc2ccccc12)c1ccccc1 (configuration not stated) | -0.41%
23 | COc1ccc(Nc2cc(C)nc(-n3nc(C)cc3C)n2)cc1 | 12.7% (active)

Row | SMILES | inhibition
24 | CCC(C(=O)NC1CCCCC1)N(C(=O)c1snc(C(N)=O)c1N)c1ccc(OC)cc1OC (configuration not stated) | -1.99%
25 | O=C(NCC(=O)N1CCC2(CC1)NCCc1[nH]cnc12)c1ccc(Br)cc1 | 0.87%
26 | CN(Cc1ccccn1)Cc1nc(-c2ccc(Cl)cc2)no1 | -2.91%
27 | COc1cccc2c(O)cc(=O)n(C)c12 | -2.19%
28 | Cn1c(C(=O)NCCc2ccsc2)cc2c(=O)n(C)c3ccccc3c21 | 4.63%
29 | CN1C(=O)c2cccc3c(N)ccc(c23)C1=O | 50.1% (active)
30 | CCOC(=O)[C@@H]1[C@H]2COc3cc(OC)ccc3[C@H]2N2C(=O)N(c3ccc(F)cc3)C(=O)[C@]12C | -2.77%
31 | COc1cc(S(=O)(=O)N(Cc2cccs2)C2CC2)ccc1-n1cnnn1 | -1.52%
32 | Clc1cc(-c2ccc(/C=N/n3cnnc3)o2)ccc1Br | 14.1% (active)
33 | CN1CCN(c2ccc(NC(=O)c3ccc4c(c3)[nH]c(=O)n4Cc3ccc(F)cc3)cc2)CC1 | 17.6% (active)
34 | Cc1c2cnn(CC(=O)NCc3ccccn3)c(=O)c2c(C)n1Cc1ccc(Cl)cc1 | -1.23%
35 | Cc1ccc(NC(=O)c2cccnc2C(=O)Nc2ccc(C)cc2)cc1 | -0.75%
36 | CCC1CCCCN1CCCNC(=O)c1cc2c(Cl)nc3ccccc3c2s1 (configuration not stated) | 19.5% (active)
37 | C=CCn1c(-c2sc(-c3ccccc3)nc2C)n[nH]c1=S | -5.93%
38 | Cn1c(=O)c2c(nc(N3CCCCCC3)n2CC(=O)c2ccc(Br)cc2)n(C)c1=O | -2.28%
39 | O=C(COC(=O)c1c2c(nc3ccccc13)/C(=C\c1cccs1)CCC2)Nc1ccccc1Cl | -4.79%
40 | CCN1CCCC1CNC(=O)c1cc2c(=O)n(C)c3ccccc3c2n1C (configuration not stated) | 19.9% (active)
41 | CCOC(=O)N1CCN(S(=O)(=O)N2CCCC(C(=O)NCCCN3CCC(C)CC3)C2)CC1 (configuration not stated) | -0.26%
42 | CCOC(=O)C1(Cc2ccccc2C)CCCN(C(=O)CN2C(=O)CSC2=O)C1 (configuration not stated) | -2.37%
43 | CS(=O)(=O)N1CCCC(C(=O)Nc2ccccc2C(F)(F)F)C1 (configuration not stated) | -0.2%
44 | O=C(COc1ccc(-n2cnnn2)cc1)Nc1ccccc1Cl | 0.31%
45 | CCN1CCN(CCNC(=O)c2ccc3c(c2)NC(=O)/C(=C\c2ccc(OC)c(OC)c2)S3)CC1 | 23.2% (active)
46 | COc1cc(OC)c(NS(=O)(=O)c2cn(C)cn2)cc1Cl | -2.52%

Row | SMILES | inhibition
47 | Cc1nc2sc(C(=O)c3ccccc3)c(N)c2c2c1CCCC2 | 2.15%
48 | Cc1noc(C)c1CSCC(=O)N(CCC(C)C)c1c(N)n(Cc2ccccc2)c(=O)[nH]c1=O | -3.06%
49 | COc1ccc(C(=O)Nc2nc(-c3ccc(S(=O)(=O)N4CCOCC4)cc3)cs2)cc1 | -4.64%
50 | O=C(Nc1ccc(S(=O)(=O)N2CCCCC2)cc1)c1cnccn1 | -1.24%
51 | Cc1cc(N2CCN(c3ccccc3)CC2)nc(N2CCOCC2)n1 | -1.05%
52 | CC(=O)Nc1ccc(-c2nc3ccccc3o2)cc1 | -1.18%
53 | CCOC(=O)c1ccc2c(c1)nc(C)n2CC | -4.24%
54 | COc1ccc(-c2nn(C)c(=O)c3ccccc23)cc1CNC(=O)C1CCCCC1 | 8.72% (active)
55 | CCn1c(=O)n(CC)c2cc(N3CCCC3)c(NC(=O)c3ccccc3Br)cc21 | 0.64%
56 | Cc1ccc(-n2c(-c3ccc(Cl)cc3)n[nH]c2=S)cc1 | -3.52%
57 | Cc1cccnc1CC(C)NC(=O)c1cc(COc2cncc(Cl)c2)on1 (configuration not stated) | -1.87%
58 | N#Cc1ccc(/C=C2\CCn3c2nc2cc(C(=O)O)ccc2c3=O)cc1 | 3.37%
59 | CC(C(=O)NC1CCCCC1)N1C(=O)c2cccc3cccc1c23 (configuration not stated) | 0.01%
60 | Cc1ccc(-n2c(C)cc(C(=O)CSc3nnc4ccccn34)c2C)cc1 | 1.89%
61 | CC(C)c1cc(NCc2ccccn2)n2c(nc3ccccc32)c1C#N | 3.25%
62 | COCCNC(=O)c1ccccc1NS(=O)(=O)c1ccc(C)c([N+](=O)[O-])c1 | 0.45%
63 | COc1ccc(CC(=O)N/N=C(\C)c2ccccn2)cc1 | -3.47%
64 | COc1ccc(CNC(=O)c2cc(C(=O)C3CC3)c[nH]2)cc1 | -2.31%
65 | CCOc1ccccc1NC(=S)N1CCN(c2cccc(C)c2C)CC1 | -0.35%
66 | COc1ccc2nc(/N=C(\N)NC(=O)Nc3ccccc3)nc(C)c2c1 | -0.81%
67 | CNC(=O)c1cccc2nc3ccccc3nc12 | 12.2% (active)
68 | CCCc1[nH]nc2c1C(C1CC=CCC1)C(C#N)=C(N)O2 (configuration not stated) | 1.47%
69 | CC(Oc1cc2oc(=O)c3c(c2cc1Cl)CCCC3)C(=O)NCc1ccncc1 (configuration not stated) | 7.79% (active)

Row | SMILES | inhibition
70 | Cc1nn(-c2ccccc2)c(C)c1NC(=O)COc1ccc(Cl)cc1Cl | -1.49%
71 | CC(C)Oc1ccc(CN2CCC(n3nccc3NC(=O)c3cccnc3)CC2)cc1 | -0.44%
72 | O=C(CCC1CCCN(C(=O)c2ccc(F)c(F)c2)C1)N1CCN(c2ccccn2)CC1 (configuration not stated) | -0.15%
73 | Cc1ccc2nc3n(c(=O)c2c1)CCC3 | -2.8%
74 | NC(=O)C1CCN(C(=O)COc2ccc3c4c(c(=O)oc3c2)CCC4)CC1 | 14.1% (active)
75 | COc1ccc(C(=O)N/N=c2\oc3ccccc3cc2C(N)=O)cc1 | -2.23%
76 | CN(C(=O)c1cccc([N+](=O)[O-])c1)c1ccccc1C(=O)NCc1ccccc1 | -1.36%
77 | Cc1cccc(N(C)C(=O)c2cc3c(=O)[nH]c4ccc(C)cc4c3s2)c1 | -1.79%
78 | Cc1cc(NC(=O)c2ccc(F)cc2)ccc1NC(=O)c1ccco1 | -3.06%
79 | CCOc1ccc(C)cc1S(=O)(=O)NC1CCCCCC1 | -2.78%
80 | Cc1cccc(NC(=O)C2CCCN(C(=O)NCc3ccccc3)C2)c1C (configuration not stated) | 0.69%
81 | COc1ccc(CCNC(=O)c2ccc3c(c2)NC(=O)C(N2CCOCC2)S3)cc1OC (configuration not stated) | 0.07%
82 | Cc1sc2ncn(CC(=O)NCCCC(=O)NCc3ccc(F)cc3)c(=O)c2c1C | 0.04%
83 | Cc1ccc(Oc2nc(-c3ccccn3)nc3ccccc23)cc1 | -1.45%
84 | Cc1ccc2cc(/C=N/NC(=O)[C@@H]3CCCN3)c(Cl)nc2c1 | 10.3% (active)
85 | CC(C)n1c(=O)[nH]c2cc(C(=O)Nc3ccccc3)ccc21 | -0.68%
86 | Cc1ccc(NC(=O)C2CC2c2ccccc2)cc1 (configuration not stated) | -1.58%
87 | O=C(CCc1ccccc1)NNC(=O)COc1ccc(Cl)cc1 | -4.89%
88 | CC1CCN(C(=O)c2ccc3c(c2)NC(=O)CN3)CC1 | -1.26%
89 | Cc1ccccc1C(CC(=O)c1cccs1)C(C#N)C#N (configuration not stated) | -2.96%
90 | CN(CC(=O)NCc1ccncc1)S(=O)(=O)c1ccc(Br)cc1 | -1.28%
91 | CCOC(=O)CSc1nc2ccc(C)cc2[nH]1 | 0.26%
92 | NS(=O)(=O)c1ccc(N=Nc2c(O)[nH]c3ccc(Br)cc23)cc1 | -2.22%

— PubChem BioAssay AID1527 (The Scripps Research Institute Molecular Screening Center, 2009)
